Laboratory results: PubChem BioAssay (Tox21)
Results filed as inconclusive are left out. The source made the active and inactive calls. Unless noted, calls follow the shape of the dose curve; as a rule, active = well fitted curve in the direction sought with a large enough effect in the repeat runs; inconclusive = weak or mixed curves; inactive = no such curve, though single readings can be large; an effect the other way counts as inactive or inconclusive.

How the values were obtained:
[1] = qHTS assay to identify small molecule agonists of the androgen receptor (AR) signaling pathway in the presence of an antagonist - cell viability counter screen (AID 1259379);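 also: MDA-kb2 human breast cancer cells carrying an MMTV luciferase reporter; series mostly up to about 92 µM; nearly all actives have a fitted effect of over 25% in size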
How it was run: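 Cytotoxicity counter-screen run in the same wells as the nilutamide-challenged (3.0 µM final) AR agonist assay in MDA-kb2 cells. Compounds tested at 15 concentrations for 16 h, 37 °C without CO2; CellTiter-Fluor fluorescence read.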

[2] = qHTS assay to identify small molecule agonists of the estrogen receptor beta (ER-beta) signaling pathway - cell viability counter screen (AID 1259380); also: nearly all actives have a fitted effect of over 30% in size
How it was run: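 Cell viability counter screen: CellTiter-Glo luminescence (30 min, room temperature) measured in the same wells as the beta-lactamase readout, after 16 hr compound exposure at 37C of ER-beta-bla HEK293T cells in 2% charcoal-stripped FBS medium.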

[3] = qHTS assay to identify small molecule antagonists of the estrogen receptor beta (ER-beta) signaling pathway - cell viability counter screen (AID 1259382);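 also: HEK293T cells carrying ER-beta-UAS-bla reporter stimulated with estradiol; series mostly up to about 92 µM; nearly all actives have a fitted effect of over 55% in size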
How it was run: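 Cytotoxicity was measured in the same wells by CellTiter-Glo luminescence after 30 min at room temperature. Cells were ER-beta-bla HEK293T in charcoal-stripped serum, given compound together with 1 nM E2 and incubated 16 h at 37C.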

[4] = molecular target: Estrogen receptor (Homo sapiens) (UniProt P03372); experiment: qHTS assay to identify small molecule agonists of the estrogen receptor alpha (ER-alpha) signaling pathway in the presence of an antagonist (AID 1259383; calls by dose curve; also: top concentration of the series differs between compounds; nearly all actives have a fitted effect of over 15% in size)
Sequence of Estrogen receptor (Homo sapiens) (P03372 whole entry, looked up): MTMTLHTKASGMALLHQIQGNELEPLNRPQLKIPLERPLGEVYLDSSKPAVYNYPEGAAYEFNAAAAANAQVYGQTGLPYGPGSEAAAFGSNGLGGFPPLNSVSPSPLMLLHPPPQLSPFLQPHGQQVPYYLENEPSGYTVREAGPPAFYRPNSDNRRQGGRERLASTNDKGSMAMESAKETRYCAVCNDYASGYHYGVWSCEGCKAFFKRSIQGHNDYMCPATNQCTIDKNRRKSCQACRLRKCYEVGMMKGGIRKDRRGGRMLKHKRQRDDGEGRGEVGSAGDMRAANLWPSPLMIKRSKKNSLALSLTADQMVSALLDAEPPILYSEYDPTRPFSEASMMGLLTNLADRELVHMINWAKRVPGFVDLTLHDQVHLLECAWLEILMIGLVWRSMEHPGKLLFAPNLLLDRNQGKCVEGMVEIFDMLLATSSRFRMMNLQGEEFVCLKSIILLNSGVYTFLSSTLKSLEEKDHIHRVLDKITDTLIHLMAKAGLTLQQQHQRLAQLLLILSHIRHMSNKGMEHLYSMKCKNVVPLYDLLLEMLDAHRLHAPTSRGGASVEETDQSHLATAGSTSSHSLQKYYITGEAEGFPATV
How it was run: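 Agonist-mode confirmation run in the presence of 10.0nM (final) ICI-182,780 antagonist. The reporter was ERE-driven luciferase in VM7Luc4E2 cells, grown in charcoal-stripped serum. Cells were exposed to 15-concentration compound series for 22hr, then ONE-Glo luminescence was read.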

[5] = qHTS assay to identify small molecule agonists or antagonists of the thyroid stimulating hormone receptor (TSHR) signaling pathway - wild type cell line counter screen (AID 1259384; calls by dose curve)
How it was run: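 Wild-type Hek293 cells, 800/well, 18 h at 37C, then compound with Ro20-1724 for 30 min RT. cAMP by HTRF (cAMP-d2/anti-cAMP cryptate), 1 h RT, fluorescence read. 15 concentrations, triplicates.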

[6] = molecular target: Thyrotropin receptor (Homo sapiens) (UniProt P16473); experiment: qHTS assay to identify small molecule antagonists of the thyroid stimulating hormone receptor (TSHR) signaling pathway (AID 1259385; calls by dose curve; also: nearly all actives have a fitted effect of over 20% in size)
Sequence of Thyrotropin receptor (Homo sapiens) (P16473 whole entry, looked up): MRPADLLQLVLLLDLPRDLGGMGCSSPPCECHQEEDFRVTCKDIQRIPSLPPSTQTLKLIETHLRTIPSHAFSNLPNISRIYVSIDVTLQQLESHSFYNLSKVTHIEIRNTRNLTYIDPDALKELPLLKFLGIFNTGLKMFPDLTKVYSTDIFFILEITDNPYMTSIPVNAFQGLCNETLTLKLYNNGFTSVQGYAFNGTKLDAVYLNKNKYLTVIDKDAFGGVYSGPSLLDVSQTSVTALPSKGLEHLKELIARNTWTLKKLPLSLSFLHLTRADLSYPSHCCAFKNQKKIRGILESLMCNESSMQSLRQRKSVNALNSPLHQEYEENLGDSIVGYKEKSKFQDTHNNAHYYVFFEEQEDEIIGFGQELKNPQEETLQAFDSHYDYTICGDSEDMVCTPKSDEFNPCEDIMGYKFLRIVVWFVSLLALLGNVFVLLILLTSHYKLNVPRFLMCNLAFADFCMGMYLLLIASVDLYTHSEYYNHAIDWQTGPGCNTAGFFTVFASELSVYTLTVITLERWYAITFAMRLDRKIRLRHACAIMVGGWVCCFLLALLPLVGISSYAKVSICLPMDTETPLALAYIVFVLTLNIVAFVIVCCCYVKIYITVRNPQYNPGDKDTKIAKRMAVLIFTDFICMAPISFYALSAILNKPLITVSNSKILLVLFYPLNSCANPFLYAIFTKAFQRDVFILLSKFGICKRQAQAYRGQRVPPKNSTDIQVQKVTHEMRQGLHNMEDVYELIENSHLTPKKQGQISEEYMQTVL
How it was run: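 TSHR-HEK293 cells (800/well) plated 18 h, then compounds with Ro20-1724 and TSH at 1.5 ng/mL final, 30 min at room temperature. cAMP quantified by HTRF (cAMP-d2/anti-cAMP-cryptate, 1 h); 15 concentrations in triplicate.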

[7] = qHTS assay to identify small molecule agonists of the estrogen receptor alpha (ER-alpha) signaling pathway in the presence of an antagonist - cell viability counter screen (AID 1259386); also: series mostly up to about 92 µM; nearly all actives have a fitted effect of over 30% in size
How it was run: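 Compounds tested at 15 concentrations for 22 h at 37C alongside 10.0nM (final) ICI-182,780 antagonist, in VM7Luc4E2 cells grown in phenol red-free, charcoal-stripped medium. Viability read by CellTiter-Fluor fluorescence after 1 h reagent incubation.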

[8] = molecular target: Progesterone receptor (Homo sapiens) (UniProt P06401); experiment: qHTS assay to identify small molecule antagonists of the progesterone receptor (PR) signaling pathway (AID 1346795; active = well fitted inhibition curve with a large enough effect in the signal ratio in the repeat runs, not every such curve was filed as active; the % refers to the signal ratio)
Sequence of Progesterone receptor (Homo sapiens) (P06401 whole entry, looked up): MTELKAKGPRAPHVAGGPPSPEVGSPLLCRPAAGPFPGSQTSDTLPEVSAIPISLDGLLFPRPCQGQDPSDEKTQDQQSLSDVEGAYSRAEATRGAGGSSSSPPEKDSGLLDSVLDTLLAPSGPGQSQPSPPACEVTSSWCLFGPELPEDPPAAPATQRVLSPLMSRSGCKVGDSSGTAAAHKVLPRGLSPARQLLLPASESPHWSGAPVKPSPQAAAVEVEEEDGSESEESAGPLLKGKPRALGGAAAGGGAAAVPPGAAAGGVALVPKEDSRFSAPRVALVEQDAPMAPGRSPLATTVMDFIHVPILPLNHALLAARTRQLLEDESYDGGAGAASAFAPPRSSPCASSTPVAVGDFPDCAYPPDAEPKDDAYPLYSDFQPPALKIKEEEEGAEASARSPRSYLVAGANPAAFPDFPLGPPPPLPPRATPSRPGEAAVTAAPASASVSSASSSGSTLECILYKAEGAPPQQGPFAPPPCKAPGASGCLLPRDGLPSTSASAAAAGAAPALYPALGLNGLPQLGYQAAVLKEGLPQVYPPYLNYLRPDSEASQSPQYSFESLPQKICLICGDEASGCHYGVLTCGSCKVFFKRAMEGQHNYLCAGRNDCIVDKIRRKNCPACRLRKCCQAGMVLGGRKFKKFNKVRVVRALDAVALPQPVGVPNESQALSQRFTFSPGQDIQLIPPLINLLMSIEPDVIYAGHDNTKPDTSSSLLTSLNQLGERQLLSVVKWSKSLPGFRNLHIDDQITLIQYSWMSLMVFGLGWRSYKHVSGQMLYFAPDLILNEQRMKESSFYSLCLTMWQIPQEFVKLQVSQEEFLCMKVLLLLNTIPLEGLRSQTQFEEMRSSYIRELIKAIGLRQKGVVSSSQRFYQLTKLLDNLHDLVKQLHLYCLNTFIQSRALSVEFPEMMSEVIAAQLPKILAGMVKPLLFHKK
How it was run: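 PR-UAS-bla HEK293T cells with beta-lactamase reporter under UAS control, in 2% charcoal-stripped FBS, treated with compounds plus 1 nM promegestone (R5020, final) for 16 hr at 37C. Read-out: FRET beta-lactamase substrate fluorescence after 2 hr at room temperature.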

[9] = qHTS assay to identify small molecule antagonists of the progesterone receptor (PR) signaling pathway - cell viability counter screen (AID 1346798); also: series mostly up to about 92 µM; nearly all actives have a fitted effect of over 50% in size
How it was run: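 PR-UAS-bla HEK293T cells, 3,000/well in 2% charcoal-stripped FBS medium, dosed with compounds plus R5020 agonist and incubated 16 h at 37C. Viability then measured in the same wells by CellTiter-Glo luminescence after 30 min at RT.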

[10] = qHTS assay to identify small molecule antagonists of the TGF-beta/Smad signaling pathway - cell viability counter screen (AID 1346824); also: nearly all actives have a fitted effect of over 50% in size
How it was run: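 SBE-bla HEK 293T cells, incubated overnight, then compound plus 0.25 ng/mL TGF-beta1 (stock added) for 5 hr at 37 C. Viability was read in the same wells by CellTiter-Glo luminescence after 30 min at room temperature.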

[11] = qHTS assay to identify small molecule agonists of the TGF-beta/Smad signaling pathway - cell viability counter screen (AID 1346829); also: top concentration of the series differs between compounds; nearly all actives have a fitted effect of over 45% in size
How it was run: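 CellTiter-Glo luminescence readout; SBE-bla HEK 293T cells, overnight plating, compound 5 hr at 37 C/5% CO2, then bla substrate 2 hr RT, then CellTiter-Glo 30 min RT.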

[12] = qHTS assay to identify small molecule agonists of the TGF-beta/Smad signaling pathway (AID 1346859; active = well fitted activation curve with a large enough effect in the signal ratio in the repeat runs, not every such curve was filed as active; the % refers to the signal ratio; also: series mostly up to about 77 µM)
How it was run: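 SBE-bla HEK293T cells plated overnight, then compound exposure for 5 h at 37 C. Beta-lactamase reporter read with LiveBLAzer B/G FRET substrate after 2 h at room temperature, fluorescence at 405 nm excitation, 460/530 nm emission.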

[13] = molecular target: Thyrotropin-releasing hormone receptor (Homo sapiens) (UniProt P34981); experiment: qHTS assay to identify small molecule antagonists of the thyrotropin-releasing hormone receptor (TRHR) signaling pathway (AID 1346877; active = well fitted inhibition curve with a large enough effect in the repeat runs, not every such curve was filed as active; also: series mostly up to about 51 µM)
Sequence of Thyrotropin-releasing hormone receptor (Homo sapiens) (P34981 whole entry, looked up): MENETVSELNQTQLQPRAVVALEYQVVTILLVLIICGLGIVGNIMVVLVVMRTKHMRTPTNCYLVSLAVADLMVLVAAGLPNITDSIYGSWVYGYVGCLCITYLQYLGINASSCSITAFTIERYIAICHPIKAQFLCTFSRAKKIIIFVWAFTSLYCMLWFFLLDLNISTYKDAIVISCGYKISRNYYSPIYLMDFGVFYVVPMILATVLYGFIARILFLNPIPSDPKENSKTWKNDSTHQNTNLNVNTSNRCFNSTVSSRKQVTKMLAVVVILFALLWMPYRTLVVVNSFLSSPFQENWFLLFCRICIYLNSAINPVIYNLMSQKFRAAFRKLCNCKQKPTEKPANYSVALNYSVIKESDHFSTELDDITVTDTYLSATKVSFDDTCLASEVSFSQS
How it was run: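 Antagonist mode: after a 5 min room-temperature compound exposure, cells were stimulated with 1 nM (final) TRH. Dye-loaded TRHR-HEK293 cells were used, and calcium-dependent fluorescence was followed for 3 min, with 15-point titrations run in triplicate.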

[14] = molecular target: Thyrotropin-releasing hormone receptor (Homo sapiens) (UniProt P34981); experiment: qHTS assay to identify small molecule agonists of the thyrotropin-releasing hormone receptor (TRHR) signaling pathway (AID 1346891; calls by dose curve; also: series mostly up to about 58 µM)
How it was run: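 HEK293 cells expressing TRHR plated 18 h at 37 C/5% CO2, calcium dye-loaded 2 h at 37 C, then compound added (agonist mode); kinetic calcium fluorescence read 3 min at 1 s intervals; 15 concentrations in triplicate.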

[15] = Human pregnane X receptor (PXR) small molecule agonists, qHTS cell viability counter screen (AID 1346977); also: nearly all actives have a fitted effect of over 50% in size
How it was run: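 PXR-Luc HepG2 cells (2,000/well, 5% charcoal-stripped FBS) preincubated 5 hr, then exposed to compounds 24 hr at 37 C. Viability read in the same wells by CellTiter-Fluor fluorescence, reagent added at 23 hr, 1 hr incubation.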

[16] = qHTS assay to identify small molecule agonists of the progesterone receptor (PR) signaling pathway - cell viability counter screen (AID 1346799; calls by dose curve; also: nearly all actives have a fitted effect of over 45% in size)
How it was run: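 Counter screen in the PR-UAS-bla HEK293T wells (2% charcoal-stripped FBS, 16 h compound exposure at 37 C) after the bla read. CellTiter-Glo added, 30 min at room temperature, luminescence read as cell viability.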

[17] = molecular target: Progesterone receptor (Homo sapiens) (UniProt P06401); experiment: qHTS assay to identify small molecule agonists of the progesterone receptor (PR) signaling pathway (AID 1346784; calls by dose curve; also: nearly all actives have a fitted effect of over 30% in size; also: potency is read from the fitted curve at half-maximal effect)
How it was run: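 PR-UAS-bla HEK 293T cells (beta-lactamase reporter under UAS) in 2% charcoal-stripped FBS, dosed with 23 nL compound after 6 hr, incubated 16hr at 37C. LiveBLAzer B/G FRET substrate added, fluorescence read after 2 hours.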

Measured: Potency

Cc1ccc(C(=O)Nc2ccc(S(=O)(=O)O)c3cc(S(=O)(=O)O)cc(S(=O)(=O)O)c23)cc1NC(=O)c1cccc(NC(=O)Nc2cccc(C(=O)Nc3cc(C(=O)Nc4ccc(S(=O)(=O)O)c5cc(S(=O)(=O)O)cc(S(=O)(=O)O)c45)ccc3C)c2)c1
inactive: [1] | [2] | [3] | [4] | [5] | [6] | [7] | [8] | [9] | [10] | [11] | [12] | [13] | [14] | [15]

CC[C@H]1OC(=O)[C@H](C)[C@@H](O[C@H]2C[C@@](C)(OC)[C@@H](O)[C@H](C)O2)[C@H](C)[C@@H](O[C@@H]2O[C@H](C)C[C@H](N(C)C)[C@H]2O)[C@](C)(OC)C[C@@H](C)C(=O)[C@H](C)[C@@H](O)[C@]1(C)O
inactive: [1] | [2] | [3] | [4] | [7] | [8] | [9] | [16] | [10] | [11] | [12] | [13] | [15]

CN(C)C(=O)Oc1ccc[n+](C)c1
inactive: [1] | [2] | [3] | [4] | [5] | [7] | [17] | [8] | [9] | [16] | [10] | [11] | [12]

CCCc1nn(C)c2c(=O)[nH]c(-c3cc(S(=O)(=O)N4CCN(C)CC4)ccc3OCC)nc12
inactive: [1] | [3] | [5] | [6] | [7] | [8] | [9] | [16] | [11] | [12] | [13] | [14] | [15]
active: [17] 13.3 µM

CC[N+](CC)(CC(=O)Nc1c(C)cccc1C)Cc1ccccc1 (tested in a mixture with another compound)
inactive: [1] | [2] | [3] | [5] | [6] | [7] | [8] | [9] | [16] | [10] | [11] | [12] | [15]

COc1ccnc(CS(=O)c2nc3cc(OC(F)F)ccc3[nH]2)c1OC (stereo not drawn)
inactive: [1] | [3] | [4] | [5] | [6] | [7] | [17] | [8] | [16] | [10] | [11] | [12] | [15]

C[N+]12CCC(CC1)C(OC(=O)C(O)(c1ccccc1)c1ccccc1)C2 (stereo not drawn)
inactive: [2] | [5] | [6] | [7] | [17] | [8] | [9] | [16] | [10] | [11] | [12] | [14] | [15]

NCCCC[C@H](N[C@@H](CCc1ccccc1)C(=O)O)C(=O)N1CCC[C@H]1C(=O)O
inactive: [1] | [2] | [3] | [7] | [8] | [16] | [10] | [11] | [12]

Nc1ccccn1
inactive: [1] | [2] | [3] | [5] | [6] | [9] | [16] | [10] | [11] | [12] | [13] | [14]

O=S(=O)(O)c1cccc2ccccc12
inactive: [1] | [2] | [3] | [5] | [7] | [8] | [9] | [16] | [10] | [11] | [12] | [14] | [15]

Cc1ccccc1N=C(N)N=C(N)N
inactive: [1] | [2] | [3] | [5] | [6] | [7] | [17] | [8] | [9] | [16] | [10] | [11] | [12] | [13] | [14]
